Rows were chosen to be rich in hits. Some 3.5% of all compounds tested hit in one or more screens of this group.
FBW7 act: activators of human E3 ligase FBW7 | normalized activity (activation), % at 26.1 µM | AlphaScreen FBW7–phospho-cyclin E peptide binding, activator screen | AID 1259310 | 0.13% of 650,000 active | Q969H0; in the data active = normalized activity above about 1.9%;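 note: purified mutant Fbw7 with reduced substrate affinity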
TEAD-YAP block: TEAD-YAP interaction inhibition; HEK-TIYL cells, TEAD-Gal4/YAP UAS-luciferase luminescence; inhibition, % at 9.12 µM; 1.4% of 640,000 active; AID 1259422; in the data active = inhibition above about 32%;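 note: 0% = median of test compound wells and 100% = reference inhibitor wells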
MITF inh: blocks human microphthalmia-associated transcription factor. AlphaScreen MITF homodimerization, bead proximity signal. inhibition, % at 2.6 µM. 0.91% of 650,000 active. O75030; in the data active = inhibition above about 50%;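 note: 0% = vehicle wells with protein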
Target sequence (O75030 whole entry, looked up): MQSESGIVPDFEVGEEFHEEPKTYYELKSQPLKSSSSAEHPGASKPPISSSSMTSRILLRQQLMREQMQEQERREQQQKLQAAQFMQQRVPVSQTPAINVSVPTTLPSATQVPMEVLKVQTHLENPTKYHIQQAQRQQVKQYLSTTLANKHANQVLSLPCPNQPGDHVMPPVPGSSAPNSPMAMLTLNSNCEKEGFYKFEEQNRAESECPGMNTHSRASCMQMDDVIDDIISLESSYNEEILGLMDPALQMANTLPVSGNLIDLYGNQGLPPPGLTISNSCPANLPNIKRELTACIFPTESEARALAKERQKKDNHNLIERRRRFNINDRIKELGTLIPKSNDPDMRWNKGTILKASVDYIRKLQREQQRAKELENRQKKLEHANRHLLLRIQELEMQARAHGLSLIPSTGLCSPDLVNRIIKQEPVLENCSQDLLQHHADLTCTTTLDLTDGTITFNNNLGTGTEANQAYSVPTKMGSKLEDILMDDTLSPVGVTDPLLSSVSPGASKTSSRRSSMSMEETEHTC
GPR151 activ: human GPR151 activation. activation, % at 11.2 µM. PathHunter beta-arrestin GPR151 cells, luminescence. 1% of 650,000 active; in the data active = activation above about 4.9%;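 note: 0% = median of compound wells and 100% = cells with positive control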
The depositor's hits bear a star.

SMILES	FBW7 act	TEAD-YAP block	MITF inh	GPR151 activ
COc1ccc(OS(=O)(=O)c2cc(C)ccc2OC)cc1	-0.1	47.6*	-6.3	-1.4
COc1ccc(OC)c(NS(=O)(=O)c2ccc(SC)cc2)c1	0.2	52.3*	16.4	1.1
CCOc1ccc(C2Oc3c(Cl)cc(Cl)cc3C=C2[N+](=O)[O-])cc1OCC (stereo not drawn)	0.1	64.4*	24.1	0.0
CSc1ccc(/C=C/c2ccc3cccc(O)c3n2)cc1	-0.1	34.5*	12.6	-6.6
Cn1c(=O)c2c(ncn2Cc2ccc(C(C)(C)C)cc2)n(C)c1=O	0.5	57.0*	16.9	0.9
O=C(c1cc(-c2ccccc2)nc2ccccc12)N1CCN(c2ccccc2)CC1	-0.1	6.9	-5.3	0.4
COc1cc(/C=C2/C=C(c3ccc(C)cc3)OC2=O)ccc1C	0.1	32.4*	10.0	-0.1
CN(C)CCNCC(O)COc1ccc(C(C)(C)c2ccccc2)cc1 (stereo not drawn)	-0.1	3.7	20.7	1.0
COc1ccc([C@@H](C)NC2CCN(c3nc(C)c4ccc(OC)cc4n3)CC2)cc1	0.2	0.4	-1.6	-0.6
CCOC(=O)C1CCN(c2nc3cc(Br)ccc3s2)CC1	0.2	-11.2	14.7	-6.2
COc1ccc(-c2ccc(C(=O)Nc3cc(OC)c(OC)c(OC)c3)s2)cc1	0.0	35.9*	24.0	-3.4
COc1ccc([N+](=O)[O-])cc1NC(=O)COC(=O)c1cc[n+]([O-])cc1	0.2	3.2	12.2	-2.2
CCN(CC)C(=O)c1oc2ccc(S(=O)(=O)N3CC(C)CC(C)C3)cc2c1C (stereo not drawn)	0.2	40.3*	7.0	-0.1
Cc1cc(-c2ccc(S(=O)(=O)N3CCC(C)CC3)cc2)on1	0.2	9.7	1.8	2.8
Cc1ccc(C(=O)c2oc3ccc(N)cc3c2C)cc1	0.1	53.6*	-4.7	0.0
CCOc1ccc(N=Cc2sc3ccccc3c2O)cc1	0.1	87.9*	-8.7	-10.4
C#CCOc1ccc(/C=C2\SC(NC(C)=O)=NC2=O)cc1Br	-0.1	-12.0	-6.7	-0.2
Oc1ccc(CCNc2nc(Nc3ccc4ncccc4c3)nc3c2ncn3-c2ccsc2)cc1	-0.2	56.1*	1.6	-1.5
Cc1ccc(C)c(C(=O)Cc2cc3c(ccc4ccccc43)oc2=O)c1	0.2	-5.1	8.8	1.5
Cc1ccc(Oc2ccc(S(=O)(=O)N3CCOCC3)cc2S(=O)(=O)N2CCOCC2)c(-n2nc3ccccc3n2)c1	-0.1	1.8	0.5	-0.2
CCc1ccc(Nc2nnc(-c3cc4ccc(O)cc4oc3=O)s2)cc1	0.3	34.3*	-1.2	1.7
COc1cc(C2C3=C(CCCC3=O)Nc3ccc4nc(C)ccc4c32)ccc1OC(C)=O (stereo not drawn)	-0.1	-2.8	-12.0	-0.2
Cc1ccc(OCC(=O)Nc2cccc(C(=O)O)c2)c(Br)c1	0.2	98.0*	13.8	-9.7
O=C(O)CCN(CCC(=O)O)c1nnc(-c2ccccc2)s1	0.0	8.0	5.2	-0.8
CC(C)(C)c1ccccc1OCC(=O)Nc1nccs1	0.0	4.8	-13.3	-1.0
SMILES	FBW7 act	TEAD-YAP block	MITF inh	GPR151 activ
COc1nc(Nc2cccc(C)c2)nc(N2CCCCC2)n1	0.0	-7.2	13.9	0.0
Cc1cc(CNC(=O)CC2C(=O)NCCN2Cc2cccc(Oc3ccccc3)c2)on1 (stereo not drawn)	0.1	5.9	1.5	2.9
C=CCc1ccccc1OCC(O)Cn1c(CO)nc2ccccc21 (stereo not drawn)	-0.1	10.8	11.3	0.0
NC(=O)c1ccsc1NC(=O)CSc1nnc(-c2ccco2)n1-c1ccccc1	0.0	43.0*	5.2	1.1
c1ccc(CN2CCC(N3CCN(C4CCCCCC4)CC3)CC2)cc1	0.0	-1.6	21.2	0.0
Cc1ccc(C(=O)N2CC[C@H]3[C@H](CCC(=O)N3Cc3ccccc3)C2)s1	0.0	-8.4	-3.7	0.9
Cc1ccc(-c2cccc3cnc(Nc4ccc(C(=O)N5CCCC5)cc4)nc23)cn1	0.1	50.2*	9.4	-2.2
CCOC(=O)/C=C1\CCC(C=O)=C1N1CCOCC1	0.0	5.1	17.0	1.0
S=c1[nH]nc(-c2cccnc2)n1Cc1ccco1	0.8	-2.7	3.1	1.1
CCc1nn(CC(=O)NCCC(C)C)c(=O)c2cc3cc(C)ccc3n12	0.8	-0.4	1.4	1.1
CCOC(=O)c1[nH]c(C)c(C(=O)Nc2cc(Cl)ccc2C)c1C	-0.3	47.4*	-10.3	-0.3
CCN1CCN(S(=O)(=O)c2cc(C(=O)Nc3cccc(C(F)(F)F)c3)ccc2F)CC1	-0.1	-3.0	8.2	0.7
OC(COc1ccc(CN2CCCO2)cc1)CN1CCCCC1 (stereo not drawn)	-0.2	-2.2	-9.8	3.6
Cc1ccc2[nH]c(=O)c3cc(C(=O)N4CCN(C)CC4)sc3c2c1	0.0	-0.4	-1.1	-0.2
O=C1C(C=Nc2ccccc2O)=C(O)c2ccccc21	-0.3	48.9*	1.0	-8.1
O=C(NC1CCCCCCCCCCC1)c1cncc(Br)c1	0.1	-7.1	-0.2	0.7
CCOC(CNC(=O)Cn1c(=O)oc2cc(Cl)ccc21)OCC	0.0	2.6	8.9	1.2
CC(C)(C)C1CCc2c(sc(NC(=O)c3ccccc3F)c2C(=O)O)C1 (stereo not drawn)	0.7	43.5*	8.4	-0.9
O=S(=O)(NCC1CCCO1)c1ccc(Cl)c(C(F)(F)F)c1 (stereo not drawn)	1.0	7.4	-5.8	0.5
COc1cccc(N2CCN(c3c4c(nc5nncn35)CCC4)CC2)c1	0.4	36.7*	6.8	-1.6
c1cncc(-c2cnc3c(NCc4ccco4)nccn23)c1	-0.1	-68.4	48.5	-0.3
Cc1nc2c(C(=O)N3CCCC3)cnn2c(C)c1Cc1ccc(Cl)cc1	-0.2	-6.2	8.2	-0.2
COCC(=O)Nc1c(C)nc2cnc(-c3ccoc3)cn12	-0.2	-4.3	19.2	0.6
COc1ccc(Cl)cc1C(=O)NNC(=O)CN1C(=O)C2C3C=CC(C3)C2C1=O (stereo not drawn)	-0.1	4.4	0.3	0.5
Cc1ccc(C(=O)Nc2ccc(C(=O)O)cc2)cc1	0.0	44.7*	8.1	-1.3
COc1ccc(S(=O)(=O)N(CC(=O)NCCc2ccc(OC)c(OC)c2)c2ccc(C)cc2)cc1	0.0	35.5*	1.3	-0.9
Oc1c(Br)cc(/C=C/c2ccc3cccc(O)c3n2)cc1Br	0.3	17.1	7.0	-0.8
C=CCNC(=O)c1ccc(C)nc1NCc1cccnc1	1.9*	-2.6	17.0	0.5
Cn1c(=O)c2c(nc(N3CCc4ccccc4C3)n2Cc2ccc(Cl)c(Cl)c2)n(C)c1=O	0.3	2.2	8.1	-1.9

Bioassay records: PubChem, The Scripps Research Institute Molecular Screening Center
